Measurements: PubChem BioAssay (NCATS)
Records with an inconclusive call do not appear. Where a call stands in place of a potency, no number is given. Values without a mark were called inactive. The source made the active and inactive calls. Calls follow the shape of the dose curve; as a rule, active = well fitted inhibition curve with a large enough effect; inconclusive = small, poorly fitted or top-dose-only effect; inactive = flat fitted curve, though single readings scatter.

What was measured:
[1] = tested on: TAB113; test: qHTS profiling for inhibitors of Plasmodium falciparum proliferation (AID 504749); also: potency is read from the fitted curve at half-maximal effect; conditions: P. falciparum in erythrocytes, SYBR Green DNA, 72 h; series mostly up to 28.7 µM
Method in brief: (§1)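 In a 72 h erythrocytic culture (37 C, humidified, 5% CO2) at 2.5% hematocrit and 0.3% starting parasitemia, compounds were tested; SYBR Green I in detergent lysis buffer stained parasite DNA overnight.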

[2] = tested on: TAB165; test: as above; conditions: P. falciparum in erythrocytes, SYBR Green DNA, 72 h; series mostly up to 28.7 µM
Method in brief: as §1

[3] = tested on: KB-3-1; test: Cytotoxic Profiling of Annotated Libraries Using Quantitative High-Throughput Screening (AID 1296008); conditions: Five cell lines viability, CellTiter-Glo ATP luminescence, 48-72 h; max response: active compounds read low
Method in brief: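 Cytotoxicity was measured as CellTiter-Glo ATP luminescence, read after 10 min at room temperature. Compound treatment of the cells lasted 48 or 72 hr at 37 degrees Celsius in a qHTS format.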

[4] = tested on: TAB109; test: qHTS profiling for inhibitors of Plasmodium falciparum proliferation (AID 504749); also: potency is read from the fitted curve at half-maximal effect; conditions: P. falciparum in erythrocytes, SYBR Green DNA, 72 h; series mostly up to 28.7 µM
Method in brief: as §1

[5] = tested on: W2; test: as above; conditions: P. falciparum in erythrocytes, SYBR Green DNA, 72 h; series mostly up to 28.7 µM
Method in brief: as §1
Also: nearly all actives have a fitted effect of over 60% in size.

Compound	Potency [1]	Potency [2]	max response [3]	Potency [4]	Potency [5]
CCOc1ccc2c3c1O[C@H]1[C@@H](O)C=C[C@H]4[C@@H](C2)N(C)CC[C@@]341	inactive	inactive	-8.27%	–	–
O=C1CC[C@@]2(O)C3Cc4ccc(O)c5c4C2(CCN3CC2CC2)[C@H]1O5 (some centres not stated)	inactive	inactive	–	inactive	–
[Cl-].[Cl-].[Hg+2]	–	–	-9.23%	–	9.53 µM (active)
Oc1cccc[c]1[Hg][Cl]	10 µM (active)	7.94 µM (active)	–	3.98 µM (active)	4.78 µM (active)
CCCC(C)(COC(N)=O)COC(=O)NC1CC1 (configuration not stated)	inactive	inactive	-23.5%	–	inactive
Clc1ccccc1Cl	inactive	inactive	–	inactive	inactive
COC([CH2][Hg])CNC(=O)c1ccccc1OCC(=O)O (configuration not stated)	inactive	inactive	–	–	inactive
CNC(C)C(O)c1ccc(O)cc1 (configuration not stated)	inactive	inactive	–	inactive	inactive
C[C@@H](Cc1ccccc1)NCCC(c1ccccc1)c1ccccc1	–	–	-4.5%	–	2.87 µM (active)
CN1CCCC(=C(c2cccs2)c2cccs2)C1	–	–	-14.6%	–	4.78 µM (active)
O[C@H]1[C@H]2[C@H](O)CCCN2C[C@H]1O	inactive	inactive	–	inactive	inactive
C=CCN1CCC23c4c5ccc(O)c4O[C@H]2C(=O)CC[C@@]3(O)C1C5 (some centres not stated)	inactive	inactive	–	inactive	inactive
O=C1CN=C(c2ccccc2)c2cc(Cl)ccc2N1CC1CC1	inactive	inactive	–	inactive	–
CN1C2CCC1CC(OC(c1ccccc1)c1ccc(Cl)cc1)C2 (configuration not stated)	7.94 µM (active)	5.01 µM (active)	–	7.08 µM (active)	2.39 µM (active)
c1ccc2cc(CC3=NCCN3)ccc2c1	inactive	inactive	–	inactive	inactive
CCNC(C)Cc1cccc(C(F)(F)F)c1 (configuration not stated)	inactive	inactive	–	inactive	–
O=C(CS(=O)C(c1ccccc1)c1ccccc1)NO (configuration not stated)	inactive	inactive	-1.93%	–	inactive
CC(C)(O)C1C2OC(=O)C1C1(O)CC3OC34C(=O)OC2C14C (configuration not stated)	inactive	inactive	–	inactive	inactive
Cc1sc2ccccc2c1CC1=NCCN1	inactive	inactive	–	inactive	–
CCN(CC)C(=O)/C(Cl)=C(\C)OP(=O)(OC)OC	inactive	inactive	–	inactive	–
C[C@]12CCC(=O)C[C@@H]1CC[C@@H]1[C@@H]2CC[C@]2(C)[C@@H](O)CC[C@@H]12	inactive	inactive	–	inactive	inactive
O=C1C2CC=CCC2C(=O)N1SC(Cl)(Cl)Cl (configuration not stated)	inactive	inactive	–	inactive	–
CC(C)Nc1ccc(Nc2ccccc2)cc1	10 µM (active)	7.94 µM (active)	–	7.94 µM (active)	4.78 µM (active)
COc1ccc2c(c1OC)C(=O)OC2C1c2cc3c(cc2CCN1C)OCO3 (configuration not stated)	inactive	inactive	–	inactive	–
C[N+]1(C)C2CCC1CC(OC(=O)c1c[nH]c3ccccc13)C2 (configuration not stated)	inactive	inactive	–	inactive	inactive
CC(=O)O[C@H]1CC[C@H]2[C@@H]3CCC4=CC(=O)CCC4=C3C=C[C@]12C	inactive	inactive	–	inactive	inactive
OC(c1ccccc1)(c1ccccc1)C1CN2CCC1CC2 (configuration not stated)	inactive	inactive	–	–	–
CCC1(c2ccccc2)C(=O)NC(=O)N(C)C1=O (configuration not stated)	–	–	-7.5%	–	6.75 µM (active)
CNC(=O)Oc1ccccc1C(=O)Nc1ccccc1	–	–	-7.71%	–	13.5 µM (active)
CC12NC(Cc3ccccc31)c1ccccc12 (configuration not stated)	–	–	–	2.82 µM (active)	4.26 µM (active)
